“And” between values parts separate entries of the source, which are not always exact repeats. Equal entries are not always repeated. Records with an inconclusive call do not appear. The source holds several records for some structures; these can differ, active in one and inactive in another. The source made the active and inactive calls. Rule for the calls, unless noted: active = hit-call score of the fitted dose curve at least 0.9, where 1 is the maximum; inactive = score below 0.9.

Data on 8 compounds can be found in PubChem BioAssay (EPA / NIEHS).

In assay [1] the target is Retinoic acid receptor RXR-alpha (Homo sapiens) (UniProt P19793). Briefly: OT_NURR1_NURR1RXRa_0480: Odyssey Thera (OT) 8-hour HEK293T Protein Complementation Assay for Nurr1/retinoid X receptor (RXR) (AID 2283385; active = hit-call score of the fitted dose curve at least 0.9, where 1 is the maximum). The essentials:
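Read-out: fluorescence from protein-fragment complementation between Nurr1 and RXRα in human HEK293T cells, 8 h after dosing. DMSO served as negative control; increased signal counted as activity.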

For assay [2] the target is unchanged. Briefly: OT_NURR1_NURR1RXRa_1440: Odyssey Thera (OT) 24-hour HEK293T Protein Complementation Assay for Nurr1/retinoid X receptor (RXR) (AID 2283386; active = hit-call score of the fitted dose curve at least 0.9, where 1 is the maximum). The essentials: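 Fluorescence PCA read-out; HEK293T; 24 h post-dose; bait/prey fused to reporter fragments; gain-of-signal fit vs DMSO negative control.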
Assay [3] has as its target Peroxisome proliferator-activated receptor gamma (Homo sapiens) (UniProt P37231). The assay can be described thus: OT_PPARg_PPARgSRC1_0480: Odyssey Thera (OT) 8-hour Protein-Complementation Assay for Peroxisome Proliferator-activated Receptor Gamma / SRC-1 Co-activator (AID 2283387; active = hit-call score of the fitted dose curve at least 0.9, where 1 is the maximum). The method, boiled down:
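Split-YFP (IFP1/IFP2) PPARg/SRC-1 reporter, HEK293T, 37 °C, 5% CO2; 8 h compound; formaldehyde fix + Draq5; high-content imaging, N/C ratio, ≥350 cells/image, positive direction vs DMSO.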

The nature of assay [4]: CEETOX_H295R_OHPREG: CeeTox H295R High-throughput Steroidogenesis Assay for OH-Pregnenolone (OHPREG) (AID 2283434). The conditions noted are these: actives raise or lower the signal. The method, boiled down:
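Secreted 17alpha-hydroxypregnenolone measured by HPLC-MS/MS after liquid-liquid extraction. Human adrenal H295R cells received 48 h forskolin (10 uM) stimulation before 48 h chemical exposure at 0.1% final DMSO; MTT viability in same wells; bidirectional fit against DMSO.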

Assay [5] is described as follows: CEETOX_H295R_ANDR: CeeTox H295R High-throughput Steroidogenesis Assay for Androstenedione (ANDR) (AID 2283436). Particulars: actives raise or lower the signal. The method, boiled down: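 Medium from 48 h chemical-treated H295R adrenal cells was extracted with MTBE and androstenedione measured by LC-MS/MS. Activity was fit in both directions relative to DMSO. Cytotoxic concentrations were re-tested after dilution until MTT viability reached ≥70%.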

Assay [6] is described as follows: CEETOX_H295R_PROG: CeeTox H295R High-throughput Steroidogenesis Assay for Progesterone (PROG) (AID 2283442). Particulars: actives raise or lower the signal. The essentials:
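H295R adrenal cells prestimulated 48 h with 10 uM forskolin, then exposed 48 h to test chemical in 0.1% DMSO. Progesterone in medium quantified by HPLC-MS/MS after MTBE extraction; viability checked by MTT in same wells.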

Read-out in assay [7]: Tumor necrosis factor receptor superfamily member 6 (Homo sapiens) (UniProt P25445)
The assay can be described thus: LTEA_HepaRG_FAS: Life Technologies and Expression Analysis (LTEA) Assay for Fas cell surface death receptor (FAS) using HepaRG (AID 2283447). The conditions noted are these: mRNA level, 48 h; actives raise or lower the signal. The essentials: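 FAS transcript level was measured by TaqMan qRT-PCR against three housekeeping genes after 48 h chemical exposure. Cells were HepaRG, 0.5% DMSO vehicle, with a top concentration of 100 uM and half-log dilutions over eight points, in duplicate.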

Read-out in assay [8]: Fatty acid synthase (Homo sapiens) (UniProt P49327)
The assay can be described thus: LTEA_HepaRG_FASN: Life Technologies and Expression Analysis (LTEA) Assay for Fatty Acid Synthase (FASN) using HepaRG (AID 2283448).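 For AC50: differentiated human HepaRG liver cells in serum-free induction medium.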 The conditions noted are these: mRNA level, 48 h; actives raise or lower the signal. The essentials:
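HepaRG, 48 h exposure, 8-pt half-log series top 100 uM, 0.5% DMSO vehicle, duplicates. Readout: FASN transcript by Fluidigm qRT-PCR; housekeeping-normalized; bidirectional curve fit vs DMSO baseline.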

Read-out in assay [9]: Cyclin D2 (CCND2), CCND2 (gene 894)
The assay can be described thus: LTEA_HepaRG_CCND2: Life Technologies and Expression Analysis (LTEA) Assay for Cyclin D2 (CCND2) using HepaRG (AID 2283449). Particulars: mRNA level, 48 h; actives raise or lower the signal. The essentials:
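CCND2 transcript levels, quantified by qRT-PCR and normalised to three housekeeping genes, were fitted bidirectionally against 0.5% DMSO. HepaRG cultures were dosed 48 h in duplicate with an 8-point half-log series up to 100 uM.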

Read-out in assay [10]: Cyclin Dependent Kinase Inhibitor 1A (CDKN1A), CDKN1A (gene 1026)
The assay can be described thus: LTEA_HepaRG_CDKN1A: Life Technologies and Expression Analysis (LTEA) Assay for Cyclin Dependent Kinase Inhibitor 1A (CDKN1A) using HepaRG (AID 2283450). The conditions noted are these: mRNA level, 48 h; actives raise or lower the signal. The essentials: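 Differentiated HepaRG cells in serum-free induction medium, exposed 48 h in duplicate to eight half-log concentrations up to 100 uM in 0.5% DMSO. mRNA measured by TaqMan qRT-PCR, normalized to ACTB, GAPDH, POLR2A; bidirectional fit versus DMSO.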

Read-out in assay [11]: Cyclin D1 (CCND1), CCND1 (gene 595)
Briefly: LTEA_HepaRG_CCND1: Life Technologies and Expression Analysis (LTEA) Assay for Cyclin D1 (CCND1) using HepaRG (AID 2283451).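 For AC50: differentiated human HepaRG liver cells in serum-free induction medium; TaqMan qRT-PCR transcript level normalised to ACTB GAPDH and POLR2A housekeeping genes.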 The conditions noted are these: mRNA level, 48 h; actives raise or lower the signal. The essentials: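 Differentiated HepaRG cells exposed 48 h in serum-free induction medium to eight half-log concentrations from 100 uM top, 0.5% DMSO, duplicates. CCND1 mRNA measured by Fluidigm TaqMan qRT-PCR, normalised to ACTB, GAPDH, POLR2A; bidirectional fit.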

Read-out in assay [12]: flavin-containing dimethylaniline monooxygenases 3 (FMO3), FMO3 (gene 2328)
Briefly: LTEA_HepaRG_FMO3: Life Technologies and Expression Analysis (LTEA) Assay for flavin-containing dimethylaniline monooxygenases 3 (FMO3) using HepaRG (AID 2283453).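 For AC50: differentiated human HepaRG liver cells in serum-free induction medium; FMO3 transcript by TaqMan qRT-PCR normalized to ACTB GAPDH and POLR2A.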 The conditions noted are these: mRNA level, 48 h; actives raise or lower the signal. The essentials: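 Eight-point concentration-response in serum-free HepaRG cultures (top 100 uM, 0.5% DMSO, 48 h). Read-out: FMO3 mRNA level normalized to three endogenous control genes, fitted bidirectionally versus vehicle.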

The nature of assay [13]: CEETOX_H295R_11DCORT: CeeTox H295R High-throughput Steroidogenesis Assay for 11-Deoxycortisol (11DCORT) (AID 2283432).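 For AC50: 11-deoxycortisol secreted into the medium measured by LC-MS/MS.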 The conditions noted are these: actives raise or lower the signal. The essentials: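 Steroidogenesis in human H295R cells: 48 h chemical exposure after forskolin priming, 11-deoxycortisol measured by LC-MS/MS.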
Assay [14] is described as follows: CEETOX_H295R_CORTISOL: CeeTox H295R High-throughput Steroidogenesis Assay for Cortisol (AID 2283438).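 Note: cortisol secreted into medium quantified by LC-MS/MS.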 Particulars: actives raise or lower the signal. The essentials:
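Read-out: cortisol in culture medium by reverse-phase C18 HPLC with ESI-positive tandem MS, after MTBE liquid-liquid extraction. Cells: human adrenal H295R, forskolin-primed (10 uM, 48 h) before 48 h chemical exposure in 0.1% DMSO.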

Read-out in assay [15]: catalase (CAT), CAT (gene 847)
The assay can be described thus: LTEA_HepaRG_CAT: Life Technologies and Expression Analysis (LTEA) Assay for catalase (CAT) using HepaRG (AID 2283452). Particulars: mRNA level, 48 h; actives raise or lower the signal. The method, boiled down: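 Expression of CAT was quantified by TaqMan qRT-PCR with ACTB/GAPDH/POLR2A normalization after 48 h chemical exposure of HepaRG. Eight-point half-log series, top 100 uM, in 0.5% DMSO; gain or loss fitted against vehicle.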

Assay [16] has as its target Peroxisome proliferator-activated receptor gamma (Homo sapiens) (UniProt P37231). Briefly: OT_PPARg_PPARgSRC1_1440: Odyssey Thera (OT) 24-hour Protein-Complementation Assay for Peroxisome Proliferator-activated Receptor Gamma/ SRC-1 Co-activator (AID 2283388; active = hit-call score of the fitted dose curve at least 0.9, where 1 is the maximum). The essentials: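 HEK293T transiently transfected with PPARg/SRC-1 split-Venus YFP fusions 48 h before dosing, then treated 24 h at 37C. Fixed cells imaged; nuclear/cytoplasmic 488 nm fluorescence ratio, gain of signal versus DMSO.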

Assay [17] can be described thus: CEETOX_H295R_CORTIC: CeeTox H295R High-throughput Steroidogenesis Assay for Corticosterone (CORTIC) (AID 2283437). Particulars: actives raise or lower the signal. The method, boiled down: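 Medium corticosterone was quantified by tandem mass spectrometry following 48 hours of chemical exposure (0.1% DMSO) in human H295R cells previously stimulated 48 hours with 10 uM forskolin. Viability checked by MTT; chemicals diluted and retested when viability fell below 70%.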

A short description of assay [18]: CEETOX_H295R_DOC: CeeTox H295R High-throughput Steroidogenesis Assay for DOC (AID 2283439). The conditions noted are these: actives raise or lower the signal. The essentials: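 Human adrenocortical H295R cells, passages up to 10, received 10 uM forskolin for 48 h before chemical addition. After another 48 h exposure in 0.1% DMSO, secreted DOC was measured by LC-MS/MS, with gain or loss fitted against DMSO controls.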

Peroxisome proliferator-activated receptor gamma (Homo sapiens), sequence (P37231 whole entry, looked up, the tested form may be a part): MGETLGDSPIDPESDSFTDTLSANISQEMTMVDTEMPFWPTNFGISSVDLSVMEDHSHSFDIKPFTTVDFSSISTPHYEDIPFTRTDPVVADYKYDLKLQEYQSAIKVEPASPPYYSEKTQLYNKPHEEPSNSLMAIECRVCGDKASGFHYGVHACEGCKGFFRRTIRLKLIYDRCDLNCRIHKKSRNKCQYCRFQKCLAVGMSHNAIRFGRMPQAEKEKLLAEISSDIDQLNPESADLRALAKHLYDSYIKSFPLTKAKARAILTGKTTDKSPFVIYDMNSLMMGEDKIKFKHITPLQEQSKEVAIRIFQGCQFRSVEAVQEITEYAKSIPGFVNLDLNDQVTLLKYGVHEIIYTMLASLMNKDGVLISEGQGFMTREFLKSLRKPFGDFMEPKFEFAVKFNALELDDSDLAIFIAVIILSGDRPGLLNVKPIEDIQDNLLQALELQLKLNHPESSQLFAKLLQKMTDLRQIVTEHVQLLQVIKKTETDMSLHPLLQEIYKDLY
Fatty acid synthase (Homo sapiens), sequence (P49327 whole entry, looked up): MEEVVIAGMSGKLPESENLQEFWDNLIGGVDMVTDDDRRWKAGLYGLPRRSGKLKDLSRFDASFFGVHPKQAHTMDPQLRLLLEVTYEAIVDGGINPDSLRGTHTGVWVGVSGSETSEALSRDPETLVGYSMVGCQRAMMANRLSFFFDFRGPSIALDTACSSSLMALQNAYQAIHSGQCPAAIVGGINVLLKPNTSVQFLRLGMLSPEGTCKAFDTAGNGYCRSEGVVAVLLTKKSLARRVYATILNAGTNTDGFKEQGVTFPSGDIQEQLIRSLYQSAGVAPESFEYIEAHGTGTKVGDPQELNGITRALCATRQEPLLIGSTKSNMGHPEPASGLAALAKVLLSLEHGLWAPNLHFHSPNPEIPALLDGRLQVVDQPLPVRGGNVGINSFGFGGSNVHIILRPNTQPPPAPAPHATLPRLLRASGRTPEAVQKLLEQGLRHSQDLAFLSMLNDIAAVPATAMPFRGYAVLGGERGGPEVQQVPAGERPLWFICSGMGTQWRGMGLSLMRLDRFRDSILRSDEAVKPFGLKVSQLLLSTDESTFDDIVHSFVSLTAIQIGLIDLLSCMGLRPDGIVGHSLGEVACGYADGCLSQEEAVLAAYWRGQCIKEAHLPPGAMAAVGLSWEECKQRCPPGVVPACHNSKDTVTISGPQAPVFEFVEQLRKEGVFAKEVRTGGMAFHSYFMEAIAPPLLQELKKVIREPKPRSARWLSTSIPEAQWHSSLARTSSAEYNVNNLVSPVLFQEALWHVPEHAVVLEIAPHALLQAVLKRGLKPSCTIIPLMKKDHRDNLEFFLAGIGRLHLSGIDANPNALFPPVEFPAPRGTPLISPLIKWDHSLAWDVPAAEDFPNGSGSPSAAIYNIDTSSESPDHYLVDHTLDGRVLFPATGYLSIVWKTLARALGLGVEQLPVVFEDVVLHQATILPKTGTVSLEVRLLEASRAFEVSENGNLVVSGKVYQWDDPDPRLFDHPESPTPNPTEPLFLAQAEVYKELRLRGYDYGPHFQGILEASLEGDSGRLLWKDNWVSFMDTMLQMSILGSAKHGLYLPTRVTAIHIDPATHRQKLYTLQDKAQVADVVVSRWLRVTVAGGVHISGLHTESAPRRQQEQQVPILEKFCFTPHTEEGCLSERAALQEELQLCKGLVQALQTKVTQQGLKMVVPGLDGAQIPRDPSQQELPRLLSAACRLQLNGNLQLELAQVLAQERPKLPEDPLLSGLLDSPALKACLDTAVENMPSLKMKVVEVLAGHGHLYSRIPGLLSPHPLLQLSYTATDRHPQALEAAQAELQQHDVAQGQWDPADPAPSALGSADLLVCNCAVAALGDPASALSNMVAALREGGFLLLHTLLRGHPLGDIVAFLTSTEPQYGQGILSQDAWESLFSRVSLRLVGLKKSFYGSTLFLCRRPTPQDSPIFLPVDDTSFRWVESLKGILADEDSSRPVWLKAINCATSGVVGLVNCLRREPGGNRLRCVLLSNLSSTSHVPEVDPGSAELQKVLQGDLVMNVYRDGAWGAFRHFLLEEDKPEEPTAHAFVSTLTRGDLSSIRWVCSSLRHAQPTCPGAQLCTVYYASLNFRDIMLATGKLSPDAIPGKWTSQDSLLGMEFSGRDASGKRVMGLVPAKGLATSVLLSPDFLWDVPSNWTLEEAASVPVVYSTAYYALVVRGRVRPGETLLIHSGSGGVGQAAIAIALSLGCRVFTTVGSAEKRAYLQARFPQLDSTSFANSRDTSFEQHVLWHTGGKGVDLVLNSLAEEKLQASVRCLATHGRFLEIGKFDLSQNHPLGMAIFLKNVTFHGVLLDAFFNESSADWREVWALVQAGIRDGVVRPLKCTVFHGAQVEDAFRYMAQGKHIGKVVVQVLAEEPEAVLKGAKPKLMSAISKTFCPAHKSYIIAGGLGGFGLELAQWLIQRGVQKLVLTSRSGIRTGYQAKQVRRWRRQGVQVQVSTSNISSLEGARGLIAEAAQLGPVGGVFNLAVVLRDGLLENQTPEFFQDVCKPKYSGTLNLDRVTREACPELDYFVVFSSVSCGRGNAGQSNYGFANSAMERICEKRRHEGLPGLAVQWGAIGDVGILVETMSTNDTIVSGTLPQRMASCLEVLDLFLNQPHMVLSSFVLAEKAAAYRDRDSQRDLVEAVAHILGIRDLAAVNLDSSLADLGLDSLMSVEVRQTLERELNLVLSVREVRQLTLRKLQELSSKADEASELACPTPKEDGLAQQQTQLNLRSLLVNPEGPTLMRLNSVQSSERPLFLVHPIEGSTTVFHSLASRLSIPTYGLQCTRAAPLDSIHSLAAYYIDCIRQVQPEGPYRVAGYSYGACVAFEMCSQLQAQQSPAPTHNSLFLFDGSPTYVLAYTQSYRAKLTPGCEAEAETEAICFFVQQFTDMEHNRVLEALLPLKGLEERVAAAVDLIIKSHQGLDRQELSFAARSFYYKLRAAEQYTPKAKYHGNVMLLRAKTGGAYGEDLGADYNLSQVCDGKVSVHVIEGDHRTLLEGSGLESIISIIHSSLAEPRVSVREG
Retinoic acid receptor RXR-alpha (Homo sapiens), sequence (P19793 whole entry, looked up, the tested form may be a part): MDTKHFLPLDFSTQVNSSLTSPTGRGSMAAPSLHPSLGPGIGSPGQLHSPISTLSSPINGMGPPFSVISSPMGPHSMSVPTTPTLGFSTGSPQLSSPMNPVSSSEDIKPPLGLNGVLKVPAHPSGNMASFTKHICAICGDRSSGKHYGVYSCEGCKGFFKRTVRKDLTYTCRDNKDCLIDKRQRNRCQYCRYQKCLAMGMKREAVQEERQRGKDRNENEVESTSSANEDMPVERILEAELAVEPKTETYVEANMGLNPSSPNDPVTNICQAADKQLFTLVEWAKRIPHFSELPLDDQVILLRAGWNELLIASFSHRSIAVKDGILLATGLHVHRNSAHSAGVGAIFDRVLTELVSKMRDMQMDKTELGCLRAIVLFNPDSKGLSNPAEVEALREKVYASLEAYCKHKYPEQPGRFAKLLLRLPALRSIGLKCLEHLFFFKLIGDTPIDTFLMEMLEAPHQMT

Consider `C[C@]12C=CC3=C4CCC(=O)C=C4CC[C@H]3[C@@H]1CC[C@@H]2O`, for which the AC50 in assay [1] was 14.3 µM (active); in [2] it was 12 µM (active) and 12.5 µM (active) and 12.6 µM (active); in [4], 13.2 µM (active); in assay [5] it was 90.1 µM (active); in [6] it was 0.0975 µM (active); in [8], 61 µM (active). For the same compound, the AC50 in assay [12] was 20.3 µM (active). Besides, the outcome in [1], in [2], in assay [3], in assay [7], in assay [9] and in assay [10] was inactive. Besides, the compound was called inactive in assay [11].

Regarding `c1ccc(NNc2ccccc2)cc1`, the compound was called inactive in assay [1], in [2], in assay [13], in assay [4], in [14] and in assay [6]. The call in assay [7], in [8], in assay [9], in assay [10], in assay [11] and in [15] was inactive. For the same compound, in assay [12], the result was inactive. The AC50 in [2] was 82.8 µM (active).

For the compound `O=C(Oc1ccc(Br)cc1)N1CCN2CCC1CC2`, the compound was called inactive in [1], in [2], in assay [3], in [16], in assay [17] and in assay [14]. Besides, the outcome in [9], in [10], in [11], in assay [15] and in [12] was inactive. Also, the AC50 is 6.83 µM (active) in assay [13], 1.06 µM (active) in [18], 1.3 µM (active) in assay [6] and 75.9 µM (active) in assay [8].

In the case of `O=[N+]([O-])c1ccc(Oc2ccc(Cl)cc2Cl)cc1`, the AC50 in assay [1] was 75.3 µM (active); in [8], 50 µM (active); in assay [12] it was 50 µM (active). Besides, the compound was classed as inactive in assay [1], in assay [2], in [3], in [16], in assay [4] and in assay [17]. Besides, the outcome in assay [18], in assay [6], in assay [9], in assay [10] and in [11] was inactive.

Consider `Cc1ccc(N)cc1`, for which the result in [1], in assay [2], in assay [3], in [16], in assay [7] and in assay [8] was inactive. Besides, the compound was called inactive in assay [9], in assay [10], in assay [11], in [15] and in assay [12]. In addition, the concentration at half-maximal activity (AC50) in [2] was 50 µM (active).

Regarding `CCN(CC)N=O`, the compound was classed as inactive in assay [1], in assay [2], in assay [3], in [16], in assay [7] and in assay [8]. The outcome in [9], in assay [10], in assay [11], in assay [15] and in assay [12] was inactive.

With `O=C(O)C1C2CCC(O2)C1C(=O)O` (centres undefined), the AC50 was 74.3 µM (active) in assay [1]; 32 µM (active) in assay [2]; 84.3 µM (active) in assay [8]; 35.8 µM (active) in [10]; 32.3 µM (active) in assay [11]; 56.4 µM (active) in assay [12]. Moreover, the outcome in assay [1], in assay [2], in [9] and in [15] was inactive.

For the compound `CCCCOC(=O)c1ccccc1C(=O)OCc1ccccc1`, the outcome in assay [1], in assay [2], in assay [3], in [16], in assay [8] and in [9] was inactive. In addition, the call in assay [10], in assay [11] and in assay [12] was inactive.
